Results: PubChem BioAssay AID1259311 (ICCB-Longwood Screening Facility, Harvard Medical School, 2017)
Several values for one entry are separate records, joined by “and”; a condition that tells them apart may be missing. Equal entries are not always repeated. Among all 330,000 compounds or so, about 1,100 (0.33%) were called active. Only a selection was taken, and actives are over-represented in it overall. A number with no mark means an inactive call. No stated cut-off is given here; in the data, active means inhibition above about 85%; inactive means the rest.

Test: growth inhibition of S. aureus RN4220, primary screen, OD600 (AID 1259311);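 further: plate controls were untreated cells for no effect and reference antibiotic for full effect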
Details: OD600, 16 h, hits give high values
`COc1ccc(C=NNc2ccc([N+](=O)[O-])cc2S(=O)(=O)N2CCN(C)CC2)cc1` gave an inhibition of -2.66%.
For `CC(=NNC(=O)c1nnn(-c2nonc2N)c1CSc1ccc(C)cc1)c1ccco1`, the inhibition was 4.06%.
In the case of `CC(C)(C)Cc1nnc(NC(=O)c2cc(-c3ccccc3)nc3ccccc23)s1`, the inhibition is reported as -1.74%.
Work on `CCc1ccc(C=NNc2nn[nH]n2)cc1` yielded an inhibition of 0.812%.
In the case of `NC(=NOC(=O)C(c1ccccc1)c1ccccc1)c1ccccn1`, the inhibition is reported as 1.37%.
In the case of `N#CC(=NNc1ccc(Cl)cc1)C(=O)c1ccccc1`, the inhibition is reported as 100% (active).
For `O=C(CC(O)(C(F)(F)F)C(F)(F)F)Nc1ccc(Cl)c(Cl)c1`, the inhibition was 100% (active).
Work on `NC(Cc1ccc(O)cc1)c1cn(C(CCC(=O)O)C(=O)N2CCNCC2)nn1` (stereo not drawn) yielded an inhibition of 3.88%.
`Cc1ccc(C(=O)NNC(=O)C(C)Oc2ccc3ccccc3c2)o1` (stereo not drawn) gave an inhibition of 0.442%.
In the case of `CC(C(O)c1ccccc1)N(C)C(=O)CCc1ccccc1` (stereo not drawn), the inhibition is reported as 0.814%.
In the case of `CCOC(=O)C1(CCOc2ccccc2)CCN(Cc2ccc(C#CCCO)cc2)CC1`, the inhibition is reported as 5.24%.
Molecule `NC(=O)C1CCN(C(=O)COc2cccc3cccnc23)CC1` has an inhibition of -6.77%.
With `Cc1ccc(C=NNC(=O)c2ccco2)cc1` the inhibition was -0.191%.
With `CC(C)(C)NC(=O)C=NO` the inhibition was 6.33%.
`COC(=O)C1=C(C(=O)OC)C2Nc3ccccc3[C@@]23CC(C(=O)OC)N(C(=O)c2cccs2)C3=N1` (stereo partly drawn) showed an inhibition of 2.73%.
`O=C(O)c1ccc(NN=Cc2cc3ccccc3nc2Cl)cc1` gave an inhibition of -0.883%.
In the case of `Cc1cc(=O)[nH]c(NN=Cc2ccccc2Cl)n1`, the inhibition is reported as 2.01%.
For `FC(F)(F)c1cccc(NC(=S)Nc2cccc(Cl)c2)c1`, the inhibition was 100% (active).
`CN(C)C=Nc1sc2c(c1C#N)CC(C)(C)NC2(C)C` showed an inhibition of 2.77%.
Molecule `Cc1cccc(OCC(=O)NN=Cc2ccc(N(C)C)cc2)c1` has an inhibition of 6.39%.
Work on `COc1ccc(C=NNC(=O)C(=O)N2CCCCCC2)cc1` yielded an inhibition of 0.0129%.
With `COc1cc(C=NNC(=O)c2cccc([N+](=O)[O-])c2)ccc1O` the inhibition was -1.37%.
In the case of `O=C(Nc1ccccc1)Oc1cccc2cccnc12`, the inhibition is reported as 94.9% (active).
For `COc1ccc(CCN2C(=O)CSC2=NNC(=O)c2cccs2)cc1OC`, the inhibition was 2.01%.
`Cc1c(O)ccc(C(Cc2ccc3ccccc3n2)=NN)c1O` gave an inhibition of 4.37%.
In the case of `Cc1cc(N=Nc2ccc3ccccc3c2)ccc1O`, the inhibition is reported as 99.9% (active).
With `Cc1c(CCOC(=O)CC23CC4CC(CC(C)(C4)C2)C3)sc[n+]1Cc1ccc([N+](=O)[O-])cc1` the inhibition was 100% (active) and 99.7% (active).
In the case of `O=C(Nc1nnc(C2COc3ccccc3O2)o1)c1ccc(F)cc1` (stereo not drawn), the inhibition is reported as 98.2% (active).
`COc1ccc(S(=O)(=O)N2CCN(c3ncnc4c(-c5ccccc5)nsc34)CC2)cc1` gave an inhibition of 4.04%.
Work on `COc1ccc(CS(=O)/C(Cl)=C(/Cl)C(=O)Nc2ccc(OC)nc2)cc1` (stereo not drawn) yielded an inhibition of 1.8%.
`COc1ccc(CN2CCC(=O)N(C(CO)CC(C)C)CC2)cc1` (stereo not drawn) showed an inhibition of 3.45%.
Work on `O=C(CSc1nc2ccccc2c(=O)n1-c1ccccc1F)N1CCOCC1` yielded an inhibition of -0.567%.
Molecule `O=C(Nc1ccc2ccccc2c1)/C(=C/c1cccc(Br)c1)NC(=O)c1ccco1` has an inhibition of 0.361%.
